Records with an inconclusive call do not appear. The source made the active and inactive calls. Unless noted, the call rests on the fitted dose curve; in most records, active means well fitted curve in the direction sought with a large enough effect in the repeat runs; inconclusive means weak or mixed curves; inactive means no such curve, though single readings can be large; an effect the other way counts as inactive or inconclusive.
Tests used:
[1] = qHTS assay to identify small molecule antagonists of the estrogen related receptor (ERR) signaling pathway - cell viability counter screen (AID 1224818);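 further: series mostly up to about 46 µM; viability measured after 17.5 h of compound exposure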
Method in brief: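 Cytotoxicity counter screen: fluorescence from CellTiter-Fluor, added after 17.5 h compound exposure at 37 C and read 30 min later. ERR cell line seeded at 2,000 cells/well, preincubated 6 h before dosing.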

[2] = qHTS assay to identify small molecule agonists of the estrogen related receptor (ERR) signaling pathway (AID 1224820)
Method in brief: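 Following a 6 h settling period, 2,000 ERR cells per well receive DMSO-dissolved compounds by pin tool and incubate 18 h at 37 C; agonist activity is scored from One-Glo luminescence read 30 min post-addition.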

[3] = system: estrogen-related receptor alpha (ERRalpha) with PGC-1alpha coactivator, human; assay: qHTS assay to identify small molecule antagonists of the estrogen related receptor signaling pathway with the pleiotropic PPARgamma coactivator (PGC) (AID 1224821; calls by dose curve;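 further: series mostly up to about 46 µM; lower luminescence signal means antagonism of PGC/ERR signalling; nearly all actives have a fitted effect of over 50% in size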)
Method in brief: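 Screening used NTP's PGC/ERR cells, dosed via pin tool with compound in DMSO alongside positive and negative controls. After 18 h at 37 C, One-Glo reagent sat 30 min at room temperature before luminescence detection.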

[4] = qHTS assay to identify small molecule antagonists of the estrogen related receptor signaling pathway with the pleiotropic PPARgamma coactivator (PGC) cell viability counter screen (AID 1224822; further: series mostly up to about 46 µM)
Method in brief: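 Viability counter-screen read by fluorescence intensity after 30 min with CellTiter-Fluor at 37 C; PGC/ERR reporter cells were exposed to compounds for 17.5 h at 37 C following a 6 h preincubation.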

[5] = qHTS assay to identify small molecule agonists of the estrogen related receptor signaling pathway with the pleiotropic PPARgamma coactivator (PGC) (AID 1224823)
Method in brief: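 In this quantitative high-throughput screen, an 18 h, 37 C treatment of PGC/ERR cells with compounds in DMSO preceded a One-Glo luminescence read taken after 30 min at room temperature.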

[6] = qHTS assay for small molecule agonists of the p53 signaling pathway (AID 651631; calls by dose curve; further: nearly all actives have a fitted effect of over 15% in size)
Method in brief: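 Read-out is beta-lactamase FRET fluorescence measured 2 h after substrate addition at room temperature, in HCT-116 cells with a p53 response element-driven reporter exposed to compounds for 16 h at 37 °C.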

[7] = qHTS assay for small molecules that induce genotoxicity in human embryonic kidney cells expressing luciferase-tagged ATAD5 (AID 651632); further: nearly all actives have a fitted effect of over 15% in size
Method in brief: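 A rise in luciferase signal from ATAD5-tagged HEK293T cells marks genetic stress. Cells were exposed to compounds for 16 hr at 37C, 5% CO2, then luciferase was quantified after a 30 min room-temperature incubation with Amplite.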

[8] = qHTS assay for small molecule agonists of the p53 signaling pathway - cell viability (AID 651633; calls by dose curve;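 further: p53RE-bla HCT reporter cells with a stable beta-lactamase p53 reporter; series mostly up to about 83 µM; nearly all actives have a fitted effect of over 30% in size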)
Method in brief: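 p53RE-bla cells were treated with compound for 16 hours at 37 C. Cytotoxicity was then measured as CellTiter-Glo luminescence after 30 min at room temperature.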

[9] = qHTS assay for small molecules that induce genotoxicity in human embryonic kidney cells expressing luciferase-tagged ATAD5 - cell viability (AID 651634; calls by dose curve; further: nearly all actives have a fitted effect of over 25% in size)
Method in brief: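 Cytotoxicity counter-readout: after 15.5 hr compound treatment at 37C, live-cell protease activity in ATAD5-luciferase HEK293T cells measured by CellTiter-Fluor fluorescence, 30 min development at 37C.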

[10] = qHTS assay to test for compound auto fluorescence at 590 nm (red) in HepG2 cells (AID 720674)
Method in brief: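 HepG2 cells, 2,000 per well in MEM with 10% FBS, attached overnight at 37 C, then got 23 nL compound or DMSO. After 1 hr at 37 C, 5% CO2, red fluorescence was read at 540/590 nm against Rose Bengal sodium as reference.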

[11] = qHTS assay to test for compound auto fluorescence at 535 nm (green) in HepG2 cells (AID 720675)
[12] = qHTS assay to test for compound auto fluorescence at 460 nm (blue) in HEK293 cells (AID 720678)
Method in brief: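 HEK293, 2,000 cells/well, 10% dialyzed FBS; attach 4-5 hr 37C; pin compound or DMSO; o/n 37C/5% CO2; fluorescence 405/460 nm; triamterene-equivalent units.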

[13] = qHTS assay to test for compound auto fluorescence at 590 nm (red) in HEK293 cells (AID 720679)
Method in brief: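 Intensity at 540nm excitation and 590nm emission is reported as Rose Bengal sodium-equivalent autofluorescence. Measurements followed overnight exposure (37C, 5% CO2) of HEK293 cells, 2,000 per well, to 23 nL compound.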

[14] = qHTS assay to test for compound auto fluorescence at 535 nm (green) in HEK293 cells (AID 720680)
[15] = qHTS assay to test for compound auto fluorescence at 460 nm (blue) in HEK293 cell free culture (AID 720681)
Method in brief: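 Compounds were added to cell-free DMEM with 10% FBS and fluorescence read directly. The blue channel used 405 nm excitation and 460 nm emission, with triamterene as the reference fluorophore.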

[16] = qHTS assay to test for compound auto fluorescence at 590 nm (red) in HEK293 cell free culture (AID 720683)
Method in brief: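 Cell-free wells of DMEM with 10% FBS received compound, and intrinsic fluorescence was read at excitation/emission 540/590 nm. Values expressed as equivalence to Rose Bengal sodium.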

[17] = qHTS assay to test for compound auto fluorescence at 590 nm (red) in HepG2 cell free culture (AID 720684)
Method in brief: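 Rose Bengal sodium served as the reference for red signal. Test compounds were dispensed into serum-containing MEM (10% FBS) without cells, and plates were read at 540/590 nm.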

[18] = qHTS assay to test for compound auto fluorescence at 460 nm (blue) in HepG2 cell free culture (AID 720685)
Method in brief: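 Cell-free plates of MEM plus 10% FBS received 23 nL compound or DMSO vehicle; blue-channel (405/460 nm) intensity scored against triamterene as reference fluorophore.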

[19] = qHTS assay to test for compound auto fluorescence at 535 nm (green) in HepG2 cell free culture (AID 720686)
[20] = target: Glucocorticoid receptor (Homo sapiens) (UniProt P04150); assay: qHTS assay to identify small molecule agonists of the glucocorticoid receptor (GR) signaling pathway (AID 720691; active means well fitted activation curve with a large enough effect in the signal ratio in the repeat runs, not every such curve was filed as active; the % refers to the signal ratio)
Method in brief: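 Agonist-mode qHTS in HeLa cells stably expressing a glucocorticoid-response-element beta-lactamase reporter. Fluorescence intensity read with FRET substrate (2 h, room temperature) after 18 h compound treatment at 37 C.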

[21] = target: Glucocorticoid receptor (Homo sapiens) (UniProt P04150); assay: qHTS assay to identify small molecule antagonists of the glucocorticoid receptor (GR) signaling pathway (AID 720692; active means well fitted inhibition curve with a large enough effect in the signal ratio in the repeat runs, not every such curve was filed as active; the % refers to the signal ratio)
Method in brief: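 Inhibition of dexamethasone-driven (5 nM final) beta-lactamase expression was measured in GRE-reporter HeLa cells over 18 h at 37C. Fluorescence was read after 2 h with the B/G FRET substrate at room temperature.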

[22] = qHTS assay to identify small molecule antagonists of the glucocorticoid receptor (GR) signaling pathway - cell viability counter screen (AID 720693); further: nearly all actives have a fitted effect of over 55% in size
[23] = qHTS assay for identifying genotoxic compounds that show differential cytotoxicity against isogenic chicken DT40 cell lines with known DNA damage response pathways - wild type cell line (AID 743012); further: nearly all actives have a fitted effect of over 60% in size
Method in brief: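 Viability by ATP luminescence (CellTiter-Glo, 30 min RT) after 40 h compound treatment at 37 C/5% CO2, using 300 parental DNA repair-proficient DT40 cells per well.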

[24] = qHTS assay for identifying genotoxic compounds that show differential cytotoxicity against isogenic chicken DT40 cell lines with known DNA damage response pathways - Rev3 mutant cell line (AID 743014); further: nearly all actives have a fitted effect of over 55% in size
[25] = qHTS assay to identify small molecule antagonists of the androgen receptor (AR) signaling pathway - cell viability counter screen (AID 743033; further: nearly all actives have a fitted effect of over 45% in size)
[26] = qHTS assay to identify small molecule antagonists of the androgen receptor (AR) signaling pathway using the MDA cell line - cell viability counter screen (AID 743041; further: nearly all actives have a fitted effect of over 45% in size)
Method in brief: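 Cytotoxicity counter screen: MDA-kb2 AR-luc cells, compound + R1881, 16 h, 37C, 0% CO2; CellTiter-Fluor added at 15.5 h, fluorescence read after 30 min.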

[27] = qHTS assay to identify small molecule antagonists of the thyroid receptor (TR) signaling pathway - cell viability counter screen (AID 743064); further: nearly all actives have a fitted effect of over 50% in size
Method in brief: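 Fluorescence from CellTiter-Fluor, added after 23.5 h exposure at 37 °C, reported viability of GH3.TRE-Luc cells co-treated with compound and 1 nM T3. Measured in the same wells as the luciferase TR readout.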

[28] = qHTS assay to identify small molecule antagonists of the thyroid receptor (TR) signaling pathway (AID 743065); further: series mostly up to about 70 µM; nearly all actives have a fitted effect of over 55% in size
Method in brief: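 GH3.TRE-Luc rat pituitary cells (two TREs driving luciferase) were dosed with compound, then stimulated with 1 nM T3 (final) for 23.5 h at 37 C. ONE-Glo luminescence was the read-out, with CellTiter-Fluor fluorescence as the cytotoxicity counter-screen.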

[29] = system: thyroid hormone receptor (rat, GH3 cells); assay: qHTS assay to identify small molecule agonists of the thyroid receptor (TR) signaling pathway (AID 743066; calls by dose curve)
[30] = target: Estrogen receptor (Homo sapiens) (UniProt P03372); assay: qHTS assay to identify small molecule antagonists of the estrogen receptor alpha (ER-alpha) signaling pathway (AID 743069; active means well fitted curve in the direction sought with a large enough effect in the signal ratio in the repeat runs, not every such curve was filed as active; the % refers to the signal ratio)
Method in brief: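 Beta-lactamase FRET fluorescence is read after 2 hr at room temperature with LiveBLAzer B/G substrate. Before that, ER-alpha-bla HEK293 cells sit 4 hr after plating, then receive compound plus 17beta-estradiol and incubate 18 hr at 37C.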

[31] = target: Estrogen receptor (Homo sapiens) (UniProt P03372); assay: qHTS assay to identify small molecule agonists of the estrogen receptor alpha (ER-alpha) signaling pathway (AID 743075; calls by dose curve;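 further: HEK293 GripTite cells with ER-alpha and UAS-driven beta-lactamase reporter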)
[32] = target: Estrogen receptor (Homo sapiens) (UniProt P03372); assay: qHTS assay to identify small molecule agonists of the estrogen receptor alpha (ER-alpha) signaling pathway using the BG1 cell line (AID 743079); further: nearly all actives have a fitted effect of over 20% in size
[33] = qHTS assay to identify small molecule antagonists of the estrogen receptor alpha (ER-alpha) signaling pathway using the BG1 cell line (AID 743080; calls by dose curve;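 further: BG1 cells stimulated with 17beta-estradiol alongside compound; series mostly up to about 70 µM; nearly all actives have a fitted effect of over 25% in size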)
Method in brief: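 BG1Luc4E2, endogenous ER-alpha, 4xERE-luc; 5 d charcoal-stripped FBS, phenol red free; 24 h plating; cpd + 17beta-estradiol 21.5 h, 37 C/5% CO2; CellTiter-Fluor viability 30 min, then ONE-Glo luciferase 30 min RT.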

[34] = qHTS assay to identify small molecule antagonists of the estrogen receptor alpha (ER-alpha) signaling pathway using the BG1 cell line - cell viability counter screen (AID 743081);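 further: compound given together with 17beta-estradiol as the ER stimulus; series mostly up to about 70 µM; nearly all actives have a fitted effect of over 45% in size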
[35] = target: Aromatase (Homo sapiens) (UniProt P11511); assay: qHTS assay to identify aromatase inhibitors (AID 743083); further: series mostly up to about 70 µM; nearly all actives have a fitted effect of over 55% in size
[36] = qHTS assay to identify aromatase inhibitors - cell viability counter screen (AID 743084)
[37] = target: Aryl hydrocarbon receptor (Homo sapiens) (UniProt P35869); assay: qHTS assay to identify small molecule that activate the aryl hydrocarbon receptor (AhR) signaling pathway (AID 743085);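 further: HG2L7.5c1 human HepG2 liver cells with stably integrated DRE-driven firefly reporter; series mostly up to about 70 µM; nearly all actives have a fitted effect of over 15% in size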
Method in brief: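 Cell line HG2L7.5c1 (human hepatoma, 20× DRE-luc). Plated, 5 h 37C, compound/DMSO added, 24 h 37C. CellTiter-Fluor 30 min 37C → fluorescence; then ONE-Glo 30 min RT → luminescence.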

[38] = qHTS assay to identify small molecule that activate the aryl hydrocarbon receptor (AhR) signaling pathway - cell viability counter screen (AID 743086);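 further: HepG2 liver cells carrying the AhR DRE luciferase reporter; series mostly up to about 70 µM; nearly all actives have a fitted effect of over 45% in size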
Method in brief: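 HepG2-AhR-luc (HG2L7.5c1) cells, 4000/well, treated 24 h at 37 C with compound; viability measured as CellTiter-Fluor fluorescence after 30 min in the same wells as the luciferase read.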

[39] = qHTS assay to identify small molecule phospholipidosis (PLD) inducers (AID 1259344; active means well fitted curve in the direction sought with a large enough effect; an effect the other way counts as inactive or inconclusive)
Method in brief: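 Read-out is LipidTOX Red fluorescence (ex 595/em 615) imaged in HepG2 cells after 24 h compound exposure at 37 C, with Hoechst nuclear counterstain (ex 352/em 461) allowing per-cell normalisation.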

Measured: Potency

Sequence of Estrogen receptor (Homo sapiens) (P03372 whole entry, looked up): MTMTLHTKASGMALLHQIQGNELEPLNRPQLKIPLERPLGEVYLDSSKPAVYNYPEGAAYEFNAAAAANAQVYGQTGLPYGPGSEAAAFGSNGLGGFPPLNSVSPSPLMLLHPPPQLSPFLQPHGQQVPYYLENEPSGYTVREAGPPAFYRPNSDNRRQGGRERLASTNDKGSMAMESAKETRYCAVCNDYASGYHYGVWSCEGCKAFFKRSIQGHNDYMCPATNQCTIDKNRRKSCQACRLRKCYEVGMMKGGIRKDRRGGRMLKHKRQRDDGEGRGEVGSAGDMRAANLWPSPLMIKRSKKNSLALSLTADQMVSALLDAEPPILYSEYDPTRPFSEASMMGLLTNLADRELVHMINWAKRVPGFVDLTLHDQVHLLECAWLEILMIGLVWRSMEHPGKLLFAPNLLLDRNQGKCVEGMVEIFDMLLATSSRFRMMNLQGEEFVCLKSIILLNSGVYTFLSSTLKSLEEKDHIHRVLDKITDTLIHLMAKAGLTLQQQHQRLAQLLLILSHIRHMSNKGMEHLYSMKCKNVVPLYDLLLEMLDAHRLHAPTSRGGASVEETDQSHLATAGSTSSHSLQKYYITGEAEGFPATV
Sequence of Glucocorticoid receptor (Homo sapiens) (P04150 whole entry, looked up): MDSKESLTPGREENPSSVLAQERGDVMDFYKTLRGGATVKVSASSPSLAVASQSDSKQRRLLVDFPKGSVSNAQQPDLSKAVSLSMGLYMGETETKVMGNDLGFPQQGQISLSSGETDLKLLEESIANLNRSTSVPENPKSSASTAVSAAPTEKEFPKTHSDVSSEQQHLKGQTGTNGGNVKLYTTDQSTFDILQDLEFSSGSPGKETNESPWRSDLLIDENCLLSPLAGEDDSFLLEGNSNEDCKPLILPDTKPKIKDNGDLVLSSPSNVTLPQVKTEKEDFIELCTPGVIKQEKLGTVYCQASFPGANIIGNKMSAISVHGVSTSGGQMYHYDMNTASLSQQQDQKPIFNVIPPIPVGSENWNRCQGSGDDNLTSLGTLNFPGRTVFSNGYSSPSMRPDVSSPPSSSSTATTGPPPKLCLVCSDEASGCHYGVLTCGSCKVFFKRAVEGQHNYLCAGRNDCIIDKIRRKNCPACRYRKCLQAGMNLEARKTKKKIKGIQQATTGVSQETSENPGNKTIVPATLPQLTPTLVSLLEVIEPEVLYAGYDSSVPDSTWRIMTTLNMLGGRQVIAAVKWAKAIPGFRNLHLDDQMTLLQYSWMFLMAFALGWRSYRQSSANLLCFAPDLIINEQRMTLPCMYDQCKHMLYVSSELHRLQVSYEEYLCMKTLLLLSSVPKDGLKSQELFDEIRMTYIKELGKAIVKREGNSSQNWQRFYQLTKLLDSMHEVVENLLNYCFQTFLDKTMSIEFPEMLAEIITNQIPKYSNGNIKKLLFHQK
Sequence of Aryl hydrocarbon receptor (Homo sapiens) (P35869 whole entry, looked up): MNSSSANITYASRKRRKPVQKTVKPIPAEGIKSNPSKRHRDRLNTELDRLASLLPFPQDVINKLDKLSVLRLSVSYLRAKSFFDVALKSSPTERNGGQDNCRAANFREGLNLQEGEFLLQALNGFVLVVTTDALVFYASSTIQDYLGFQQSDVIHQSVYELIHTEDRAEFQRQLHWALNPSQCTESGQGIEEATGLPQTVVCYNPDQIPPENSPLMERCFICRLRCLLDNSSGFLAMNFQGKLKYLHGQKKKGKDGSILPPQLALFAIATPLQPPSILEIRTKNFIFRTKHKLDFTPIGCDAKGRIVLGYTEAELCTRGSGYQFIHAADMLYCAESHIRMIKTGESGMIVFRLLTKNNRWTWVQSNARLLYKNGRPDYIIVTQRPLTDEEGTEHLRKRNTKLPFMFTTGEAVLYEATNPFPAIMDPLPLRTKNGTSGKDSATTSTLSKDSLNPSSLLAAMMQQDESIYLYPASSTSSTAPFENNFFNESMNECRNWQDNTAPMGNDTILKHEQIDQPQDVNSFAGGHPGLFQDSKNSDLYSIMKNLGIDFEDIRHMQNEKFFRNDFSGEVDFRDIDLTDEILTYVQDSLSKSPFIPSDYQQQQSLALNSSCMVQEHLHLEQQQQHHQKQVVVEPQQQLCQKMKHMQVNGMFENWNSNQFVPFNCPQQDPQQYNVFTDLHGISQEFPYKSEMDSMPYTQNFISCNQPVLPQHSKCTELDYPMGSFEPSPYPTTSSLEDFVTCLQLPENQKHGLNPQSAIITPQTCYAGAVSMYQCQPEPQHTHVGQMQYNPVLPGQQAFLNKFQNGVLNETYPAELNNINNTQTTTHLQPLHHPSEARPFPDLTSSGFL
Sequence of Aromatase (Homo sapiens) (P11511 whole entry, looked up): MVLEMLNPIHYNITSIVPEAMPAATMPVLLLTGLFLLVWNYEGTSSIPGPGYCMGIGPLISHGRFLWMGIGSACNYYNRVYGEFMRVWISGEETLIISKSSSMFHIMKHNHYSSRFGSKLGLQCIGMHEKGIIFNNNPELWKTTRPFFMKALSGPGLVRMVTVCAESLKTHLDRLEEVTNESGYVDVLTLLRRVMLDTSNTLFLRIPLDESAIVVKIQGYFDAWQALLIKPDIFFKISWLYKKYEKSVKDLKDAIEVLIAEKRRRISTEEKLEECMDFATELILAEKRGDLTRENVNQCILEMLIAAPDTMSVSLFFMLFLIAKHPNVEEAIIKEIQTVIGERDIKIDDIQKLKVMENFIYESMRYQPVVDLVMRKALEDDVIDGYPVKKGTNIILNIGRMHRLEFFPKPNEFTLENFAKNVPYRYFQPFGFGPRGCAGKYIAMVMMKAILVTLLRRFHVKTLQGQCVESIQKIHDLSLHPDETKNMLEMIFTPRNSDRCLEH

CN(C(=O)Cc1ccc(Cl)c(Cl)c1)C(CN1CCCC1)c1cccc(OCC(=O)O)c1 (centres undefined)
inactive: [1] | [2] | [3] | [4] | [5]

NC1CC1c1ccccc1 (centres undefined)
inactive: [1] | [4]

O=c1ccc2[nH]cc(C3=CCNCC3)c2[nH]1
inactive: [1] | [2] | [3] | [5]

NC(=O)c1ccc(OCC(O)CN2CC=C(c3ccc(F)cc3)CC2)cc1 (centres undefined)
inactive: [1] | [2] | [3] | [4] | [5]

[Cl-].[Cl][Pt].[NH2-].[NH2-].c1ccncc1
inactive: [1] | [4]

C[C@H](N)CN1CCc2ccc(Br)cc21
inactive: [1] | [3] | [4] | [5]

Oc1ccc2c3c1O[C@H]1c4oc5ccccc5c4C[C@@]4(O)C(C2)N(CC2CC2)CCC314 (some centres undefined)
inactive: [1] | [2] | [3] | [5]

CN1CC[C@@]2(C)c3cc(OC(=O)Nc4ccccc4)ccc3N(C)[C@@H]12
inactive: [1] | [3]

N#C/C(=C/c1ccc(O)c(O)c1)C(N)=S
inactive: [1] | [2] | [3] | [4] | [5]

C[C@]12CCC3C(CC[C@H]4C[C@H](O)CC[C@]34C)C1CC[C@@H]2C(=O)CO (some centres undefined)
inactive: [1] | [2] | [3] | [5]

CCCN(CCC)C1Cc2cc(OC)c(OC)cc2C1
inactive: [1] | [2] | [3] | [4] | [5]

C=CCN1CC[C@]23CCCCC2[C@H]1Cc1ccc(O)cc13 (some centres undefined)
inactive: [1] | [3] | [4] | [5]

COc1ccc2c(c1)C13CCCCC1C(C2)N(C)CC3 (centres undefined)
inactive: [1] | [2] | [4] | [5]

C[N+]1(C)C2CCC1CC(OC(=O)C(CO)c1ccccc1)C2 (centres undefined)
inactive: [1] | [4]

CN1C2CCC1CC(OC(=O)c1cc(Cl)cc(Cl)c1)C2 (centres undefined)
inactive: [1] | [4]

c1ccc2sc(C3(N4CCCCC4)CCCCC3)cc2c1
inactive: [1] | [2] | [3] | [5]

C[N+]1(C)C2CCC1CC(OC(=O)c1c[nH]c3ccccc13)C2 (centres undefined)
inactive: [1] | [2] | [3] | [5]

N[C@@H](Cn1oc(=O)[nH]c1=O)C(=O)O
inactive: [1] | [2] | [3] | [5]

CCCN1CCC[C@H](c2cccc(O)c2)C1
not listed: [5]
inactive: all other assays above

Reference: PubChem BioAssay (Tox21)
